Reference: PubChem BioAssay (NCI)
This is part of a sample that, as a whole, favours compounds with a hit. Of some 79,000 tested, about 15% had one in any assay. The source made the active and inactive calls. No stated cut-off is given here; in the data, active means growth inhibition above about 70%; inactive means the rest.

Legend:
[1] = NCI Yeast Anticancer Drug Screen. Data for the rad52 strain (AID 147);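 further: 0% = growth of vehicle-treated control cultures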; conditions: S. cerevisiae rad52 mutant growth inhibition, hits give high values
In short: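 The repair-mutant yeast strain was incubated with compounds, then growth was read and inhibition derived relative to vehicle.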

[2] = NCI Yeast Anticancer Drug Screen. Data for the wt1 strain (AID 149);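 further: 0% = growth of vehicle-treated wt1 cultures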; conditions: S. cerevisiae wt1 strain (SPY 50644) growth inhibition, hits give high values
In short: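 wt1 yeast, compound-treated; % growth inhibition vs vehicle control.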

[3] = NCI Yeast Anticancer Drug Screen. Data for the rad50EPP+ strain (AID 151);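 further: 0% = growth of vehicle-treated control cultures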; conditions: S. cerevisiae rad50 mutant strain, hits give high values
In short: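 Vehicle-normalised growth inhibition; rad50EPP+ yeast strain, altered in DNA damage repair, compound-treated.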

[4] = NCI Yeast Anticancer Drug Screen. Data for the mgt1 strain (AID 153); conditions: S. cerevisiae mgt1 mutant growth inhibition, hits give high values
In short: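 Vehicle-normalized growth inhibition is determined in mgt1 yeast, a strain selected for a defined alteration in DNA repair or cell cycle control.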

[5] = NCI Yeast Anticancer Drug Screen. Data for the rad50 strain (AID 155);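 further: 0% = growth of vehicle-only cultures of the same strain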; conditions: S. cerevisiae rad50 strain growth inhibition, hits give high values
In short: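 Genetically altered yeast (DNA repair pathway); compound treatment; growth inhibition vs vehicle ctrl.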

[6] = NCI Yeast Anticancer Drug Screen. Data for the mec2-1 strain (AID 157); conditions: S. cerevisiae mec2-1 strain, hits give high values
In short: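 Mutant yeast (mec2-1) grown with compound; growth inhibition relative to vehicle control reported.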

[7] = NCI Yeast Anticancer Drug Screen. Data for the rad14 strain (AID 159);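 further: 0% = growth of vehicle-treated control cultures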; conditions: S. cerevisiae rad14 strain growth inhibition, hits give high values
In short: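 Test compounds were applied to a repair-deficient yeast strain. Its growth was then compared with that of cultures given vehicle alone, and inhibition was expressed relative to those controls.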

[8] = NCI Yeast Anticancer Drug Screen. Data for the sgs1 mgt1 strain (AID 161);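 further: 0% = growth of cultures given vehicle only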; conditions: S. cerevisiae sgs1 mgt1 strain, hits give high values
In short: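 Growth of a repair-deficient yeast mutant was monitored after compound treatment and expressed as inhibition relative to vehicle-treated cultures.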

[9] = NCI Yeast Anticancer Drug Screen. Data for the CLN2oe strain (AID 163);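 further: 0% = growth of vehicle-only control cultures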; conditions: S. cerevisiae CLN2oe strain, hits give high values
In short: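 Compounds are applied to yeast harbouring a defined cell-cycle control change; reduced growth compared with vehicle-treated controls gives the value.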

[10] = NCI Yeast Anticancer Drug Screen. Data for the cln2 rad14 strain (AID 165);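 further: 0% = growth equal to vehicle treated cultures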; conditions: S. cerevisiae cln2 rad14 strain, hits give high values
In short: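 Readout is yeast growth inhibition versus vehicle-treated controls, using a strain with cln2 and rad14 alterations exposed to compound.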

[11] = NCI Yeast Anticancer Drug Screen. Data for the bub3 strain (AID 167); conditions: S. cerevisiae bub3 mutant strain, hits give high values
In short: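 Yeast carrying a defined mutation is treated with each compound, and growth is compared with that of vehicle-exposed cells to give inhibition.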

[12] = NCI Yeast Anticancer Drug Screen. Data for the mlh1 strain (AID 171);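 further: 0% = growth of vehicle-treated control cultures of the same strain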; conditions: S. cerevisiae mlh1 strain growth inhibition, hits give high values
In short: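 Measured: yeast growth. Reference: vehicle-treated controls. Organism: strain with a defined alteration affecting DNA damage repair or cell cycle control, treated with compound.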

[13] = NCI Yeast Anticancer Drug Screen. Data for the sgs1 strain (AID 173);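 further: 0% = growth of vehicle-only control cultures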; conditions: S. cerevisiae sgs1 mutant, hits give high values
In short: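 Each compound was added to cultures of the altered yeast strain. Growth was recorded, and inhibition was derived by comparison with vehicle controls.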

[14] = NCI Yeast Anticancer Drug Screen. Data for the mlh1 rad18 strain (AID 175); conditions: S. cerevisiae mlh1 rad18 strain growth inhibition, hits give high values
In short: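 Genetically defined yeast (DNA repair-deficient) exposed to compounds; growth inhibition determined relative to vehicle.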

[15] = NCI Yeast Anticancer Drug Screen. Data for the rad18 strain (AID 177); conditions: S. cerevisiae rad18 mutant growth inhibition, hits give high values
In short: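 Vehicle-treated cultures served as the baseline for scoring compound-induced growth inhibition in DNA-repair-mutant yeast.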

[16] = NCI Yeast Anticancer Drug Screen. Data for the wt2 strain (AID 169);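 further: 0% = growth of vehicle-treated yeast cultures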; conditions: S. cerevisiae wt2 strain growth inhibition, hits give high values
In short: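 Against vehicle-treated controls, the growth of yeast exposed to each compound was compared, and the inhibition was recorded.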

[17] = at 5.0 µM (retest, dose inferred, filed as 0.5)
[18] = at 50.0 µM (retest, dose inferred, filed as 5.0)

Measured: growth inhibition

N#CNC(N)=Nc1cc2ccccc2c2ccccc12
inactive: [1]; at 1.2 µM 34% | [1]; at 3.7 µM 60% | [2]; at 1.2 µM 3% | [2]; at 3.7 µM 25% | [2]; at 11.0 µM 61% | [3]; at 1.2 µM 8% | [3]; at 3.7 µM 16% | [3]; at 11.0 µM 61% | [4]; at 1.2 µM 27% | [4]; at 3.7 µM 40% | [5]; at 1.2 µM 45% | [5]; at 3.7 µM 69% | [5]; [17] 60% | [6]; at 1.2 µM 24% | [6]; at 3.7 µM 32% | [6]; [17] 48% | [6]; at 11.0 µM 58% | [6]; at 50.0 µM 67.1% | [7]; at 1.2 µM 36% | [7]; at 3.7 µM 53% | [8]; [17] 57% | [9]; at 1.2 µM 38% | [9]; at 3.7 µM 46% | [9]; at 11.0 µM 68% | [10]; [17] 55% | [11]; at 1.2 µM 34% | [11]; at 3.7 µM 32% | [11]; [17] 40% | [11]; at 11.0 µM 67% | [12]; at 1.2 µM 31% | [12]; at 3.7 µM 50% | [13]; at 1.2 µM 20% | [13]; at 3.7 µM 58% | [14]; [17] 54% | [15]; at 1.2 µM 21% | [15]; at 3.7 µM 34%
active: [1]; at 11.0 µM 88% | [1]; at 33.0 µM 95% | [1]; at 100.0 µM 92% | [2]; at 33.0 µM 87% | [2]; at 100.0 µM 90% | [3]; at 33.0 µM 82% | [3]; at 100.0 µM 79% | [4]; at 11.0 µM 71% | [4]; at 33.0 µM 88% | [4]; at 100.0 µM 92% | [5]; at 11.0 µM 90% | [5]; at 33.0 µM 96% | [5]; [18] 97% | [5]; at 50.0 µM 89.5% | [5]; at 100.0 µM 90% | [6]; at 33.0 µM 78% | [6]; [18] 96% | [6]; at 100.0 µM 82% | [7]; at 11.0 µM 85% | [7]; at 33.0 µM 95% | [7]; at 100.0 µM 93% | [8]; [18] 96% | [8]; at 50.0 µM 78.8% | [9]; at 33.0 µM 83% | [9]; at 100.0 µM 84% | [10]; [18] 90% | [10]; at 50.0 µM 91.3% | [11]; at 33.0 µM 87% | [11]; [18] 96% | [11]; at 50.0 µM 92.2% | [11]; at 100.0 µM 93% | [12]; at 11.0 µM 78% | [12]; at 33.0 µM 92% | [12]; at 100.0 µM 91% | [13]; at 11.0 µM 87% | [13]; at 33.0 µM 96% | [13]; at 100.0 µM 96% | [14]; [18] 97% | [14]; at 50.0 µM 85.7% | [15]; at 11.0 µM 78% | [15]; at 33.0 µM 94% | [15]; at 100.0 µM 92%

COC(C(O)CO)C(O)C(O)C(=O)NNc1ccccc1 (stereo not drawn)
active: [1]; at 100.0 µM 93% | [4]; at 100.0 µM 94% | [5]; at 33.0 µM 79% | [5]; [18] 71% | [5]; at 50.0 µM 96.1% | [5]; at 100.0 µM 96% | [6]; [18] 76% | [6]; at 100.0 µM 94% | [7]; at 100.0 µM 84% | [8]; [18] 80% | [8]; at 50.0 µM 94.7% | [9]; at 100.0 µM 97% | [10]; at 50.0 µM 89% | [11]; [18] 97% | [11]; at 50.0 µM 96.1% | [11]; at 100.0 µM 93% | [16]; at 100.0 µM 86% | [13]; at 100.0 µM 97% | [15]; at 11.0 µM 79% | [15]; at 33.0 µM 78% | [15]; at 100.0 µM 97%
inactive: [1]; at 1.2 µM 12% | [1]; at 3.7 µM 23% | [1]; at 11.0 µM 45% | [1]; at 33.0 µM 61% | [2]; at 1.2 µM 1% | [2]; at 3.7 µM 5% | [2]; at 11.0 µM 29% | [2]; at 33.0 µM 36% | [2]; at 100.0 µM 66% | [3]; at 1.2 µM 15% | [3]; at 3.7 µM 29% | [3]; at 11.0 µM 37% | [3]; at 33.0 µM 41% | [3]; at 100.0 µM 68% | [4]; at 1.2 µM -1% | [4]; at 3.7 µM 11% | [4]; at 11.0 µM 29% | [4]; at 33.0 µM 26% | [5]; at 1.2 µM 35% | [5]; at 3.7 µM 41% | [5]; [17] 9% | [5]; at 11.0 µM 68% | [6]; at 1.2 µM 0% | [6]; at 3.7 µM 4% | [6]; [17] 7% | [6]; at 11.0 µM 40% | [6]; at 33.0 µM 31% | [6]; at 50.0 µM 54.4% | [7]; at 1.2 µM 6% | [7]; at 3.7 µM 9% | [7]; at 11.0 µM 19% | [7]; at 33.0 µM 21% | [8]; [17] 15% | [9]; at 1.2 µM 8% | [9]; at 3.7 µM 7% | [9]; at 11.0 µM 57% | [9]; at 33.0 µM 62% | [10]; [17] 5% | [10]; [18] 68% | [11]; at 1.2 µM -1% | [11]; at 3.7 µM 1% | [11]; [17] 23% | [11]; at 11.0 µM 26% | [11]; at 33.0 µM 34% | [16]; at 1.2 µM -4% | [16]; at 3.7 µM 22% | [16]; at 11.0 µM 22% | [16]; at 33.0 µM 9% | [13]; at 1.2 µM -11% | [13]; at 3.7 µM 34% | [13]; at 11.0 µM 47% | [13]; at 33.0 µM 68% | [15]; at 1.2 µM 17% | [15]; at 3.7 µM 49%
